Broadly, the inhibition is the change of the read-out against control, counted positive when it falls.

From PubChem BioAssay AID1259343 (VanderVen Lab, College of Veterinary Medicine, Cornell …, 2017) come the findings set out here.

The structures appear in SMILES notation. About 2,900 (47%) of roughly 6,200 compounds were called active. So high a share suggests a set chosen from earlier hits. This is one part of the list. Values without a mark were called inactive. No stated cut-off is given here; in the data, active means inhibition above about 50%; inactive means the rest.

A short description of the assay: Mycobacterium tuberculosis growth inhibition, primary screen (AID 1259343). The settings on record: inhibition: at 10 µM, hits give high values; outcome: 10 uM.
For the compound `OC(c1ccc(Cl)cc1)c1ncc(-c2cccc(F)c2)[nH]1` (centres undefined), the inhibition was 8.73%. For `O=C(NCCc1cccs1)C(=O)NCc1cccc(F)c1`, the inhibition is 45.4%. In the case of `Cc1n[nH]c(C)c1N=Nc1ccc(Br)cc1`, the inhibition is 104% (active).

Consider `O=[N+]([O-])C1=C(Nc2ccc(-c3ccccc3)cc2)CS(=O)(=O)C1`, for which the inhibition is 95.9% (active). Regarding `CN(C)c1nc(N)nc(Cn2nc(-c3ccc(F)cc3)oc2=O)n1`, the inhibition was 91.8% (active).

With `O=C(CCl)Nc1ccc(OC(F)F)c(Cl)c1`, the inhibition was 86.6% (active). For `O=C(Nc1ccc(N2CCN(C(=O)c3ccc(-c4cccc(Cl)c4)s3)CC2)nc1)c1ccco1`, the inhibition is 38.5%. Consider `CCOc1ccc(-c2ccc(=O)n(Cc3ccc(F)cc3)n2)cc1`, for which the inhibition was 90.8% (active). The same measure for `CC(=O)NCc1ccc(-c2nc(CCc3ccccc3)sc2C)s1`: 28%.

For `CC(=O)Nc1ccc(OCc2cccc(C(F)(F)F)c2)cc1`, the inhibition was 57.6% (active).

Regarding `Cc1nc(-c2ccc(CCNC(=O)c3cc(F)cc(F)c3)s2)cs1`, the inhibition was 35.7%. With `Cc1cc(=O)[nH]c(-n2nc(C)cc2NC(=O)Cc2cccc3ccccc23)n1`, the inhibition was 102% (active). The same measure for `N#CC(C(=O)COc1cc(F)ccc1F)c1nc2ccccc2s1` (centres undefined): 91.5% (active); for `O=C(Nc1ccc(Oc2ccccc2)cc1)C1=COCCO1`: 49.4%; for `CC(C)c1cc(C(=O)NCc2nc(Cc3cccs3)no2)n(C)n1`: 13.7%. The same measure for `CC(Cc1cnccn1)NC(=O)CCc1nnc(CCC2CCCCC2)o1` (centres undefined): 33.8%; for `Cc1cc(-c2nc3cccnc3s2)ccc1NS(=O)(=O)c1ccc(F)cc1F`: 74.7% (active).

As to `Cc1ccc(-c2nnc(SCC(=O)NC(C)C(C)C)o2)cc1` (centres undefined), the inhibition was 87.3% (active). In the case of `Cc1cc(C2=NNC(=NCc3ccc4c(c3)OCO4)SC2)c(C)n1Cc1ccco1` it was -5.02%. As for `c1ccc(COC2CCCN(Cc3nc(CC4CC4)no3)C2)cc1` (centres undefined), the inhibition was 58.5% (active). On to `CCOC(=O)C(C)Sc1ncnc2c1nnn2-c1ccc(F)cc1` (centres undefined), for which the inhibition is 60% (active).

As to `O=[N+]([O-])c1c(-n2cccn2)nn(-c2ccccc2)c1C(Cl)Cl`, the inhibition was 101% (active). As for `Fc1ccc(N=c2scc(-c3ccc(OC(F)F)cc3)n2C2CC2)cc1`, the inhibition is 53.9% (active). The same measure for `Cc1nc(-c2cccs2)cc([C@H]2CN3CC[C@H]2C[C@@H]3CNC(=O)Nc2cccc(C(F)(F)F)c2)n1`: 53.2% (active). As to `O=C(CCc1ccccc1)N1CCN(c2ccc(O)cc2)CC1`, the inhibition is 78.6% (active). For `CC(C)c1ccccc1OCCOc1cccc2cccnc12`, the inhibition is 61.7% (active). In the case of `Oc1ccc(-c2csc(Cc3ccccc3)n2)cc1O` it was 30.3%; in that of `Cc1ccc(CNc2nc3c(s2)CCCC3)cc1`, 74% (active). Consider `Ic1ccc(OCCN2CCc3ccccc3C2)cc1`, for which the inhibition is 46.5%.

Regarding `CN(CCCC(=O)Nc1ccc2[nH]c(=S)oc2c1)C(=O)OC(C)(C)C`, the inhibition was 73.7% (active).

With `COc1c(F)cc(NS(=O)(=O)N(C)Cc2ccccc2)cc1F`, the inhibition is 31.6%.

In the case of `Cc1cc(=O)[nH]c(-n2nc(C3CC3)cc2NC(=O)c2ccc(F)c(F)c2)n1`, the inhibition was 99.9% (active).

Regarding `CCOC(=O)c1cccc(NC(=O)NC/C=C(\C)CCC=C(C)C)c1`, the inhibition is 88.1% (active).

As for `N#Cc1ccc(OCC(O)Cn2nnc(-c3ccc(Cl)cc3)n2)cc1` (centres undefined), the inhibition is 49.3%.

Regarding `COCc1ccccc1CNC(=O)CN1CCC(C)Sc2ccccc21` (centres undefined), the inhibition was -20.7%. For the compound `Cc1ccc(C2=CCN(Cc3nc4ccsc4c(=O)[nH]3)CC2)cc1`, the inhibition is 94.7% (active). With `COC(=O)C1=C(O)C(C(=O)OC)C(c2cccs2)C(C#N)(C#N)C1c1cccs1` (centres undefined), the inhibition was 4.02%.

In the case of `CCOC(=O)C1(CCOc2ccccc2)CCN(Cc2cccc(-n3cccn3)c2)CC1`, the inhibition is 31.7%. Consider `CC(O)CNc1ncnc2c1c(-c1ccccc1)cn2-c1ccc(Cl)cc1` (centres undefined), for which the inhibition was 99.4% (active).

As to `Cc1ccccc1OCC(=O)N1CCOC(COc2cccc(C(F)(F)F)c2)C1` (centres undefined), the inhibition was 6.21%. `Cc1cccc2sc(NC(=O)C3CC4CCC3C4)nc12` (centres undefined): the inhibition was 85.8% (active). In the case of `CCc1cnc(-c2cccc(O)c2)nc1` it was 87.9% (active); in that of `COc1ccccc1N1C(=O)C(Cl)=C(Nc2ccc(S(N)(=O)=O)cc2)C1=O`, -0.54%; in that of `FC(F)(F)c1cc(NCC2CC2)c2ccccc2n1`, 8.13%. `CCc1c(C)sc2[nH]c(=S)n(C)c(=O)c12`: the inhibition was 24.5%.

For `Cc1cc(=O)[nH]c(-n2nc(C3CC3)cc2NC(=O)c2cccs2)n1`, the inhibition was 100% (active). `CC1CC1C(=O)NCc1ccc(Oc2ccc(F)cc2)cc1` (centres undefined): the inhibition is -11.6%. In the case of `CCOc1ccc(-c2ccc(=O)n(Cc3ccccc3)n2)cc1`, the inhibition was 41.1%. Regarding `CCNC(=S)N1CCN(S(=O)(=O)c2ccc(Cl)s2)CC1`, the inhibition was 99.5% (active).

Regarding `COc1ccc(Nc2ncc([N+](=O)[O-])cc2[N+](=O)[O-])cc1`, the inhibition entry is “inactive”. Consider `CCCOC1CCCN(Cc2nc(-c3cccc(Cl)c3)no2)C1` (centres undefined), for which the inhibition is 68.8% (active). For `c1ccc(-c2nc3c(c(N4CCN(Cc5cccc6cccnc56)CC4)n2)CCC3)cc1`, the inhibition is 31.1%. As for `C1=CC(c2ccc(C=NNc3ccccn3)s2)CC1` (centres undefined), the inhibition was -47.3%. In the case of `CN1CCN(CC(O)COc2ccc(C34CC5CC(CC(C5)C3)C4)cc2)CC1` (centres undefined) it was 101% (active).

With `FC(F)Oc1ccc(NC(=S)Nc2ccc3cn[nH]c3c2)cc1`, the inhibition was -5.27%. The same measure for `CS(=O)c1nncn1CC#Cc1ccc(C(F)(F)F)cc1` (centres undefined): 37%; for `CC(C)CCC(=O)C(C#N)c1nnc(-c2ccccc2)n1C` (centres undefined): 85.2% (active).

As to `O=C1OCC(CO)(CO)N=C1NNc1cc(Cl)ccc1Cl`, the inhibition was 91.9% (active). For the compound `C=CCNC(=O)c1cccc(I)c1`, the inhibition is -37.8%. For the compound `COc1ccc(-c2nc(CNc3ccc(C)c(F)c3)no2)cc1`, the inhibition was 91.5% (active). On to `O=C1C2=C(Nc3ccccc3S(=O)(=O)C2c2ccc(Cl)cc2)c2ccccc21` (centres undefined), for which the inhibition is 66.7% (active).

Consider `CC(C)C(=O)Nc1ccc(Sc2nncs2)cc1`, for which the inhibition was 89.1% (active). On to `N#Cc1cccc(CSc2nnc(-c3cccc(Br)c3)o2)c1`, for which the inhibition was 5.74%. In the case of `Cc1ccc(NC(=O)c2cnc3cc(C(=O)N(C)C)n(C)c3c2)cc1Cl` it was 84.7% (active). Consider `Cc1cc(NCCN(C)C)n2nc(C(F)(F)F)c(-c3ccccc3)c2n1`, for which the inhibition was 45%. For the compound `CC(OC(=O)c1ccc(OCC2CCCO2)cc1)C(=O)Nc1nc(-c2ccc(F)c(F)c2)cs1` (centres undefined), the inhibition was 100% (active).

Regarding `O=C(Nc1ccc(-n2cccn2)nc1)C1CCCC(C(F)(F)F)C1` (centres undefined), the inhibition was 7.71%.

Consider `COc1cccc(C(=O)NC(C)C23CC4CC(CC(C4)C2)C3)c1` (centres undefined), for which the inhibition is 62.8% (active). For `CNS(=O)(=O)Cc1ccc(CNc2ccc(C(F)(F)F)cn2)cc1`, the inhibition is 50.3% (active). Turning to `C#CCN(CC=C)Cc1nc(-c2ccc(Cl)cc2)oc1C`, the inhibition was 14.8%. As for `CCCCCCn1c(N2CCN(Cc3ccc(Cl)c(Cl)c3)CC2)nc2c1c(=O)[nH]c(=O)n2C`, the inhibition was 9.32%.

For the compound `COc1ccc(NC(=O)Cc2ccccc2F)cc1Cl`, the inhibition was 14.2%. As for `c1cc(-c2ccc3c(c2)CCO3)ccc1CNC1CCCC1`, the inhibition was 75% (active). Take `Cc1ccc(N=Nc2cn[nH]c2C)cc1`: the inhibition was -8.23%. With `CCc1ccc(OCCn2c(CO)nc3ccccc32)cc1`, the inhibition was 34.1%.

Turning to `O=S(=O)(Nc1c(F)cccc1F)c1c(Cl)cccc1Cl`, the inhibition was 78.8% (active). Consider `COc1c(Br)cc(Cl)cc1S(=O)(=O)NCCc1ccccc1`, for which the inhibition is 18%. As for `CC(C)c1nc(CNc2nccc(CCC(F)(F)F)n2)cs1`, the inhibition was 94.8% (active). In the case of `COc1cc(C(=O)Nc2cc(C)cc(C)c2)cc(Cl)c1O` it was -11.6%; in that of `Cc1c(-c2ccccc2)sc2ncn(CC(=O)N3CCCCC3C)c(=O)c12` (centres undefined), 48.6%; in that of `CN(C)c1c(Cl)cccc1NC(=O)NCc1ccoc1`, 40.8%. In the case of `COc1ccc(CC(=O)Nc2cc(C)nn2-c2nc(C)c(C)c(=O)[nH]2)cc1OC` it was 100% (active); in that of `COc1cccc(-c2ccccc2NC(=O)C2CCN(Cc3cccc4cccnc34)CC2)c1`, “inactive”; in that of `COc1ccc(C(=O)C=Cc2ccccc2Br)c(OC)c1`, 23.5%. Regarding `COc1ccc(F)c(CN2CCCC(CO)(Cc3cccc(Cl)c3)C2)c1` (centres undefined), the inhibition is 31%. As to `COc1ccc(CC(=O)Nc2cc(-c3cccs3)nn2-c2nc(C(C)C)cc(=O)[nH]2)cc1`, the inhibition was 100% (active). As for `Cc1cc(Br)c2c(c1)C1(OCCO1)C(=O)N2`, the inhibition was -4.59%. For the compound `Cc1ccc(C(C)C)cc1S(=O)(=O)NCc1ccco1`, the inhibition was -19.8%. In the case of `CCOC(=O)c1sc(NN=C(C#N)C#N)c(C(=O)OCC)c1C` it was 27.2%; in that of `O=C(Nc1ccc(Oc2cccnc2)cc1)C1CCN(C/C=C/c2ccccc2)CC1`, 28.8%; in that of `Cc1cc(C)n(-c2cccc(CN(C)Cc3nc(-c4ccc5c(c4)OCO5)no3)c2)n1`, 45.7%. Turning to `Cc1cc(C)c(CN2CCC(CO)(CCOc3ccccc3)CC2)cc1C`, the inhibition is 17.3%.

On to `COc1ccc(N2C(=O)C3N=NN(Cc4cccc(C)c4)C3C2=O)cc1Cl` (centres undefined), for which the inhibition was 79.6% (active). Turning to `Cc1cc(N2CCCCC2)nc(Nc2ccc(NS(=O)(=O)c3ccc4nc(C)sc4c3)cc2)n1`, the inhibition was 25.5%.

`COc1ccc(Nc2ncnc3c2cnn3Cc2ccc(C)cc2)cc1`: the inhibition was 23.5%.

`COc1ccc(-n2nnc3c(SCC(=O)Nc4ccccc4)ncnc32)cc1`: the inhibition is 68.2% (active). With `O=C1CC(=O)CC2(CCCC2)C1`, the inhibition was 22.1%. As to `COC(=O)C(=O)N1CCC(c2nc(-c3ccc(Cl)cc3)no2)CC1`, the inhibition is 20.8%. In the case of `O=C(O)c1cnc(/C=C/c2cc(Br)cs2)s1` it was -34.7%; in that of `Cc1cc(Br)ccc1NCC(=O)N1CCCCC1`, 95.6% (active); in that of `CC(C)(C)C(=O)Nc1nc(-c2cccc(Br)c2)cs1`, 57.1% (active). For `CC1=CC(=NNc2ncc(Cl)cc2Cl)CC(C)(C)C1`, the inhibition is -13.2%. `CC12CCC3C(=CCc4cc(O)ccc43)C1CCC2=O` (centres undefined): the inhibition was 43.2%. Turning to `CC(C)c1nc(CC(=O)N(C)Cc2ccc(C3CC3C)o2)cs1` (centres undefined), the inhibition was 83.2% (active).
